Data taken from the OligoGym collection.

The sequences below were run against C14orf149 (assay: pooled miR-30 sensor sort-seq; sequence = guide strand). Conditions: shRNA.
Also: reference of the scale not given here.

Sequence	sensor-assay potency score (higher = more potent)
TTCCCTGTGAATACTGAGCCAG	-0.697
TAATTTAGAGAAAACAGTCCTT	0.523
TAAACTGAGCTTTCACTGCCTC	-0.0059

What follows are sequences tested against C14orf181 in the same assay as above. Conditions: shRNA.

Sequence	sensor-assay potency score (higher = more potent)
TGCACTGCCGCTTCCGACCGGG	-0.747
TTCGGAGTGAAGGAGGCGCTGC	-1.09
TAACCCTTCGCTGACCCGGCGT	-0.821
TTTAGCTTGGAGGTGGTGGTGG	0.0381
AGGTATTTTAGCTTGGAGGTGG	-1.31
TTCGGTTTTGTGCAAGGGGGAA	-0.823
TAGCTTGGAGGTGGTGGTGGGG	-0.69
AAAGTGAAAGTCTTCGGAGTGA	0.018
TTCGCCTGGAGCGCGTCCCTTC	-1.3
TTAGCTTGGAGGTGGTGGTGGG	-0.365
TATTTTAGCTTGGAGGTGGTGG	-0.309
AAAGTCTTCGGAGTGAAGGAGG	-0.89

What follows are sequences tested against C15orf39 in the same assay as above. Conditions: shRNA.

Sequence	sensor-assay potency score (higher = more potent)
TACACAGTCGCGCCACTGCAGG	-1.54
TTTGTCCTGACCTTCACTGGTG	-0.221
TTGTCCTGACCTTCACTGGTGG	-0.545
TACCGGTAGAGTACAAGGGTGG	-0.811
TTCAGCATGCGTGAGGTGCAGC	-0.396
TGGTGCTTCTGTGTCTATCTTT	-0.327
TAGAGAGAGAGGTCATCCCGGG	-0.132
ATAGAGAGAGAGGTCATCCCGG	-0.641
TTGTCAATGACAGGCATTGGTG	-1.34
TGGAGCTTCTCTTTCCTGCAGC	-0.965
ATAAGGAAAACTCAGTGTCTGG	-1.35

The sequences below were run against C15orf42 in the same assay as above. Conditions: shRNA.

Sequence	sensor-assay potency score (higher = more potent)
TTTAGGAACATTTTAACGGTTG	-0.0807
TTTACTCTTACTAACTTCTGAA	0.249
TTCATCTTCTGTCTCACTGGAG	0.162
TAGGTTTAGAACTTCTTAGTGT	0.687
TTCTTGATGAGCTATAGTGGAT	-1.03
TTAGTGATCTCTTTGAAGGGGA	0.326
TTGGTCTGACTTATCTTGCTGG	-0.193
TTGATTTACAAGACAATAGGAG	0.136
TTCAATTTGTCGAAGATTCTGT	0.525
TACAACATGATTTCTCCTGTGG	0.642
TATACTATCCACAACATCTGAG	0.285
TTCAACATCTTTAAGGAACGGC	0.686
